# Measured values from PubChem BioAssay AID1347426 (Functional Genomics Laboratory (NCATS/FGL), 2020).
# About 1,400 (4.5%) of roughly 31,000 sequences were called active. Only a selection was taken, and actives are over-represented in it overall. Unmarked numbers belong to inactive results.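 How the source made its calls: active means median seed-adjusted z-score above 1 or below -1; inactive means the rest.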
# Assay: Novel Modifiers of Survival Motor Neuron (SMN) Protein: Gene Identification via Genome-wide siRNA Screen
# Settings: HEK293T SMN2-luciferase reporter, siRNA knockdown, 72 h; actives lie on both sides
# Description: Spinal muscular atrophy (SMA) is the most common neuromuscular autosomal recessive disorder and one of the leading genetic causes of infant death. SMA results from mutations inducing loss of function or deletion in the survival of motor neuron-1 gene (SMN1), leading to deficiency of the survival motor neuron (SMN) protein. Although a second nearly identical gene, SMN2, is retained in humans, its expression primarily produces an aberrantly spliced isoform that is largely unstable and quickly degraded. We performed a genome-wide RNAi screen using a cell-based reporter assay to identify genes and pathways that modulate SMN protein stability. The screen identified over 200 genes that led to the greatest increase or decrease in luciferase expression.
# Using HEK293T cells stably expressing a luciferase reporter that combines the promoter and splicing based cassettes in tandem with the major portion of the native SMN2 cDNA with luciferase, we performed a genome-wide RNAi screen to identify modulators of SMN protein levels. Luciferase is expressed when full-length SMN protein is generated with luminescence signal proportional to SMN protein levels. Our luciferase-based reporter assay was used to screen Ambion Silencer Select Human Druggable Genome siRNA library (10418 genes, 3 unique siRNAs per gene) using lipid-based reverse transfection.
# Briefly, 1 pmol of each siRNA was spotted to a well of a 384-well plate (Corning, Corning, NY) and 20 microL of serum-free DMEM containing […] of Lipofectamine RNAiMax (Life Technologies, Carlsbad, CA) was then added to each well. Transfected cells were maintained at 37 degrees C in 5% CO2 for 72 hours, 20 microL of ONE-Glo Reagent (Promega) was added to wells for luciferase quantification. Raw luminescence reads were normalized to Ambion(R) Silencer(R) Negative Control #2 siRNA, then log10 transformed. A robust statistical measure of median absolute deviation (MAD) to standardize siRNA activities from each screen. Common Seed Analysis was used to help prioritize clean hits as opposed to those appearing to arise from seed based off-target effects. Candidate modulators were defined as the genes having a MAD score greater than 1.0 or less than -1.0.
row,Sequence,median seed-adjusted z-score
1,GGUGUUUGAUAUUCGAAUUTT against USP40,0.00437
2,CCAGCAAUGAGAAAAAUCUTT against HOXA2,0.335
3,AAAAGAGACUGAUCAUCCATT against NR2F6,-0.681
4,GCUCAAUGCAGGUAUUCAATT against KLF8,0.0976
5,GGACCACUAUUUACAGCAATT against FUCA2,0.562
6,CCAAGGAGUCGUCUACUUUTT against B3GAT3,-0.00603
7,CAACAACAAUCAUAGCUGATT against SSBP1,-0.456
8,CUCUCUCUCGGAAUCUGAATT against POLR2L,-1.19 (active)
9,GGCUUUUGCCCUAUCCAUUTT against WNK4,0.385
10,CGCUGAAGUUUGUCCCUAATT against SEPX1,-0.0545
11,GGAGUUAUCUGGUGACAAUTT against UROS,-0.248
12,CAAGCCCUCUGAAACAGUUTT against ADRA1A,-1.06 (active)
13,CCACUGUUGGAAUUAAAGATT against AOAH,-0.123
14,GGCCUAUAAUGAAUACCCUTT against GLRA1,0
15,CCACAAGGGUUAUCUGUCATT against MAPK4,0.235
16,GGAACAUCUUUGUACCUAUTT against NARG1,-1.02 (active)
17,GGAUCGUGGUCUUUCCAAATT against FNTA,1.04 (active)
18,CGAAAAACCAUAGACUACATT against WDR33,3.27 (active)
19,CACUUGAUCUCUUAACCAUTT against 10-Sep,0.571
20,GAAAUCUUCUUACGAAAAATT against XPO7,0.546
21,GGGUGAUCUUGAUACUGCATT against TOP2B,0.225
22,GGAUGAUGAGUACUCUGAATT against COL7A1,1.08 (active)
23,GGACGAAGGACGUGCUGUUTT against SHC2,-0.207
24,CAUACGAGGUAUUAUCAAATT against DNAJB7,0.684
25,GGCGAAGUGUCCGACAGAATT against ZNF747,0.379
26,GGGACAUGGGAAUGCAAUATT against MSR1,0.0743
27,GCAGGGAUCUUACAUCUAUTT against CENTD2,-0.305
28,GGAGCUACUUAAUCGGGAUTT against ANGEL1,-0.332
29,CCAAGAUUGUCACUCUGGATT against E2F7,-0.0972
30,GAGAAAGUGUGAACUUACATT against XRCC2,0
